Test results from publication PMC4336329 (PLoS ONE, 2015).
Hit rate of the full screen: of about 310,000 compounds, about 14,000 (4.5%) showed an effect of 50% or more. Effects have a minus sign here. The entries come from a sample that favours strong results as a whole.

Molecular target: human ether-à-go-go-related gene (hERG) potassium channel (human, UniProt Q12809)
Experiment: primary screen, population patch clamp on CHO cells stably expressing hERG; higher = less effect of the substance
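Also: peak tail current of the secondary pulse compared with the same well before compound.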

human ether-à-go-go-related gene (hERG) potassium channel, sequence (Q12809 whole entry, looked up): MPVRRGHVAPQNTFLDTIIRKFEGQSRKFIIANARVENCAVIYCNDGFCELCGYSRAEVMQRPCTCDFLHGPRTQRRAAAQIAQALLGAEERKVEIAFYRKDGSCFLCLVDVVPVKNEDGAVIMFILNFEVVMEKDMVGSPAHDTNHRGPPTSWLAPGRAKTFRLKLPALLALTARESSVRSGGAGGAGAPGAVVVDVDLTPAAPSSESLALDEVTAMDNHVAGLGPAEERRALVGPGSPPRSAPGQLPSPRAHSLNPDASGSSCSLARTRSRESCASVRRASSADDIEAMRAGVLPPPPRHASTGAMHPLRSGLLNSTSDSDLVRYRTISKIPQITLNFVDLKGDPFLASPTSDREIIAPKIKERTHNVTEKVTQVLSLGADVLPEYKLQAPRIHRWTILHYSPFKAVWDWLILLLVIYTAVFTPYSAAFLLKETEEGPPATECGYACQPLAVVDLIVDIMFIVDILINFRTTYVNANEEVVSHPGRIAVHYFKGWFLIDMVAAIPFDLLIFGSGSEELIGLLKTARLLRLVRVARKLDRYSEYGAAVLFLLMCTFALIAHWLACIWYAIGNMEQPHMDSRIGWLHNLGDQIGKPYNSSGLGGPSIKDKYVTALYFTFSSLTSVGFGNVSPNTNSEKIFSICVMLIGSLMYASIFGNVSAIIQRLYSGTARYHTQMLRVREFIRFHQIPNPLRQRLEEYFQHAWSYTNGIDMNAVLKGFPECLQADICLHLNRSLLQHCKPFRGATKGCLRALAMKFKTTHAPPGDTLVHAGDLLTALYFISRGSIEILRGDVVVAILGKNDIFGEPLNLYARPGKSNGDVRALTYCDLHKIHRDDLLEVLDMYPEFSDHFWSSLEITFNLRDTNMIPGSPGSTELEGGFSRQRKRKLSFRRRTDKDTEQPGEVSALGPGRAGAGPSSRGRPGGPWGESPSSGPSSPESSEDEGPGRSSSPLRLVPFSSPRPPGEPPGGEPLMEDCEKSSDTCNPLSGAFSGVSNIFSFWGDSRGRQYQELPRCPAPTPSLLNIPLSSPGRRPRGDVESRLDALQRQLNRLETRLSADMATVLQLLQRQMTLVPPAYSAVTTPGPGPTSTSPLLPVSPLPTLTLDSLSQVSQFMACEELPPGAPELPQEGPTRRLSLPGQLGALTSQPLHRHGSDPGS

SMILES	hERG current change (%, negative = inhibition) at 10uM [%]
COC(=O)CCCCC1SCC(NC(=O)OC)C1NC(=O)OC (centres unmarked)	2.09
COc1ccc(C(=O)Nc2ccc(Br)cn2)cc1S(=O)(=O)N1CCOCC1	-57.9
O=C(CSCc1ccco1)Nc1cc(C(F)(F)F)ccc1N1CCOCC1	-49
COc1ccc(OCC(=O)NCC(c2ccc(OC)cc2)N2CCCCC2)cc1 (centres unmarked)	-33.1
COC(=O)c1[nH]c2cc(OC)ccc2c1NC(=O)CN1CCN(c2cccc(C)c2)C(C)C1 (centres unmarked)	-0.154
Clc1cccc(N/N=C/c2ccncc2)c1	-10.2
CN=C1S/C(=C/c2cn(CC(=O)OC)c3ccccc23)C(=O)N1C	11.1
CCc1ccc(NC(=S)NC2CC3CCCC(C2)N3Cc2cccs2)cc1 (centres unmarked)	-20.4
CC(=O)CSc1nnc(-c2ccco2)n1-c1ccccc1	-11.7
CCCn1c(N2CCN(CC(=O)NCc3cccs3)CC2)nc2ccccc21	-74.7
O=C(/C(C=Nc1ccc(F)cc1)=C(/O)c1ccco1)C(F)(F)F	-26.7
CC1(C)O[C@@H]2[C@H](O1)[C@@H](COS(=O)(=O)[O-])O[C@H]2n1cnc2c(N)ncnc21.[K+]	15.7
CCn1c(CCCOc2ccc(Cl)cc2Cl)nnc1SCC(=O)Nc1cc(F)ccc1C	-13.1
CCC(C)(C)n1nnnc1C(c1ccc2ncccc2c1)N1CCN2CCCC2C1 (centres unmarked)	-10.8
CCN1CCc2c(OCC(=O)Nc3ccc4c(c3)OCCO4)cccc2C1=O	5.28
CCOC(=O)c1cc(-c2ccncc2)nc2c1c(C)nn2C	-14.8
COc1cc(/C=N/n2cnnc2)ccc1OS(=O)(=O)c1ccccc1[N+](=O)[O-]	-51
Br.CCCCCCn1c2c(c(=N)c3c1CCC3)CCC2	-76.5
C#CC[N+](C)(C)CCCCCCCC.[Br-]	-15.9
CCn1c(=O)[nH]c(=O)c2c(N)c(C(=O)c3ccccc3OC)sc21	-15.2
C/C(CC(=O)Nc1ccc([N+](=O)[O-])cc1)=N/NC(=O)C1C2CCCCC21 (centres unmarked)	-21.7
O=C1/C(=C\c2cccnc2)CN(Cc2ccccc2)C/C1=C\c1cccnc1	-29.4

SMILES	hERG current change (%, negative = inhibition) at 10uM [%]
O=C(CCNC(=O)c1ccccc1Cl)Nc1nc(-c2ccccc2Cl)cs1	-7.92
Cc1ccc(Cl)cc1NC(=S)N(CCCN1CCN(C)CC1)Cc1ccco1	-52.3
Cc1c(Cc2ccccc2)c(=O)oc2cc(OCC(=O)N3CCC(C(=O)O)CC3)ccc12	6.24
c1ccc2[nH]c(CN3CCN(c4ncnc5c4oc4ccccc45)CC3)nc2c1	-73.1
O=C(Nc1nc2ccccc2n1CCN1CCCCC1)C1CCCCC1	-61.2
Cc1ccc(-c2cn(CCN)c(-c3ccc(Cl)nc3)n2)cc1	-21.7
O=C(c1ccncc1)c1ccc(N2CCN(C3CC(=O)N(Cc4ccccc4)C3=O)CC2)cc1 (centres unmarked)	-76.2
CC1CC(C)(C)NC(=S)N1CCC(=O)Nc1ccc2c(c1)OCCO2 (centres unmarked)	18.3
O=C(Nc1ccc2c(c1)OCO2)C1Cc2ccccc2CN1S(=O)(=O)c1cccs1 (centres unmarked)	4.05
Fc1ccc(CCNCc2ccc(Br)cc2)cc1	-53.8
Cc1ccccc1N1C(=O)C(Oc2ccc(Cl)cc2)C1CNC(C)(C)C (centres unmarked)	-39.5
COc1cccc(OC)c1OCCOc1ccc(C(=O)c2ccccc2)cc1	-4.82
O=C(O)c1ccc(OCC(O)Cn2c3ccccc3c3ccccc32)cc1 (centres unmarked)	-18.5
COc1ccccc1NC(=O)c1ccc(Br)c(S(=O)(=O)N2CCCC2)c1	-2.36
Cc1c(NC(=O)CSc2ncnc3c2cnn3-c2ccccc2)c(=O)n(-c2ccccc2)n1C	-64.1
O=C1c2ccccc2C(=O)N1n1cccc1	8.7
CC1CCN(c2ccccc2NC(=O)c2cc([N+](=O)[O-])ccc2N2CCOCC2)CC1	-2.63
O=C(Nc1ccccc1N1CCOCC1)c1ccc(S(=O)(=O)NCc2ccco2)cc1	-15.7
COc1ccc(C(=O)Nc2cccc(/C=C(\CCC(=O)O)c3nc4ccccc4s3)c2)cc1	8.59
CCOC(=O)N1CCC(NC(=O)c2oc3c(F)cccc3c2C)CC1	-15.4
Cc1cccc(Nc2ncnc3onc(-c4ccc(F)cc4)c23)c1C	-4.56
COc1ccc(-c2c(C)nn3c(N4CCCCCC4)cc(C)nc23)cc1OC	7.94
